Compounds without any hit were thinned out: in the full panel of roughly 83,000, 20% have a hit.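 Each cell line was grown in a 96-well plate and treated with one concentration of compound for 48 hours. Values below 10 were considered active.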 The source made the active and inactive calls.
What was measured:
Experiment in all cases: NCI-60 one-dose screen, 48 h (100 = growth as untreated, 0 = no growth, -100 = all killed)
Conditions in all cases: 10 µM unless noted
NCI-H23 lung = system: NCI-H23 lung
NCI-H226 lung = system: NCI-H226 lung
NCI-H322M lung = system: NCI-H322M lung
HOP-62 NSCLC = system: HOP-62 NSCLC
NCI-H460 lung = system: NCI-H460 lung
786-0 renal = system: 786-0 renal
MDA-MB-231 breast = system: MDA-MB-231 breast
SF-268 CNS = system: SF-268 CNS
SF-539 CNS = system: SF-539 CNS
U251 CNS = system: U251 CNS
UACC-62 melanoma = system: UACC-62 melanoma
SK-MEL-28 melanoma = system: SK-MEL-28 melanoma
SN12C renal = system: SN12C renal
UO-31 renal = system: UO-31 renal
OVCAR-8 ovarian = system: OVCAR-8 ovarian
OVCAR-3 ovarian = system: OVCAR-3 ovarian
MDA-MB-435 melanoma = system: MDA-MB-435 melanoma
SW-620 colon = system: SW-620 colon
MCF7 breast = system: MCF7 breast
KM12 colon = system: KM12 colon

Measured: growth

CNC(=O)Oc1cccc(N(C)C)c1
inactive: NCI-H23 lung 106% | NCI-H226 lung 93.3% | NCI-H322M lung 102% | HOP-62 NSCLC 101% | NCI-H460 lung 105% | 786-0 renal 102% | MDA-MB-231 breast 93% | SF-268 CNS 106% | SF-539 CNS 100% | U251 CNS 99.1% | UACC-62 melanoma 100% | SK-MEL-28 melanoma 111% | SN12C renal 94.6% | UO-31 renal 86.6% | OVCAR-8 ovarian 99.5% | OVCAR-3 ovarian 110% | MDA-MB-435 melanoma 97.5% | SW-620 colon 104% | MCF7 breast 94.1% | KM12 colon 104%

[Br][Pb]([c]1ccccc1)([c]1ccccc1)[c]1ccccc1
active: NCI-H23 lung -88.8% | NCI-H226 lung -44.6% | NCI-H322M lung -100% | HOP-62 NSCLC -97.7% | NCI-H460 lung -100% | 786-0 renal -96.3% | MDA-MB-231 breast -92.2% | SF-268 CNS -95.1% | SF-539 CNS -90.6% | U251 CNS -100% | UACC-62 melanoma -92.2% | SK-MEL-28 melanoma -100% | SN12C renal -83.7% | UO-31 renal -99.8% | OVCAR-8 ovarian -100% | OVCAR-3 ovarian -99% | MDA-MB-435 melanoma -98.6% | SW-620 colon -95.3% | MCF7 breast -69.9% | KM12 colon -99.4%

Cc1ccc(C[As+](c2ccccc2)(c2ccccc2)c2ccccc2)cc1
inactive: NCI-H322M lung 18.6% | 786-0 renal 13.5% | MDA-MB-231 breast 10.6% | SF-268 CNS 24.1% | SF-539 CNS 24.1% | U251 CNS 10.9% | SK-MEL-28 melanoma 37.2% | UO-31 renal 69% | OVCAR-3 ovarian 13.9% | SW-620 colon 11.9%
active: NCI-H23 lung -11.1% | NCI-H226 lung 8.52% | HOP-62 NSCLC 9.44% | NCI-H460 lung 2.34% | UACC-62 melanoma 8.38% | SN12C renal 3.83% | OVCAR-8 ovarian 9.13% | MDA-MB-435 melanoma -10.3% | MCF7 breast 9.14% | KM12 colon 3.2%
